Laboratory results as given in PubChem BioAssay AID1159580 (chemical genetic matrix, 2015).
Values joined by “and” are separate entries in the source; they are usually repeats but may differ in a detail not shown here. Equal values may be shown once. The campaign covered roughly 5,500 compounds. About 2,000 (36%) were called active. About 18% were inconclusive and are not listed. Rule as the data show it: active = normalized growth mostly below about 0.91 (no sharp cut-off); inconclusive = no clear call, values can overlap the other calls; inactive = mostly above about 0.92. The list shows a part of the results.

Assay: chemical genetic growth profiling, strain panel (AID 1159580);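 also: tested at 20 µM; growth read once vehicle control cultures reached saturation at 30 °C; 1 = growth at the plate median or of vehicle wells; lower values mean less growth of the strain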
Conditions: S. cerevisiae deletion strains, growth OD

Measured: normalized growth

CC(=O)OC1CCC2(C)C(=CC=C3C2CCC2(C)C3CCC2C(C)/C=C/C(C)C(C)C)C1(C)C (configuration not stated)
inactive: locus YAL021C, strain ccr4, hits give low values 0.994 | locus YAL026C, strain drs2, hits give low values 1.02 | locus YAL030W, strain snc1, hits give low values 1.02 | locus YBL061C, strain skt5, hits give low values 1.02 | locus YBR009C, strain hhf1, hits give low values 1.01 | locus YBR021W, strain FUR4, hits give low values 1.02 | locus YBR023C, strain chs3, hits give low values 1.03 | locus YBR171W, strain sec66, hits give low values 1.04 | locus YBR229C, strain ROT2, hits give low values 1.01 | locus YBR231C, strain swc5, hits give low values 1.04 | locus YBR279W, strain paf1, hits give low values 1.02 | locus YCL011C, strain gbp2, hits give low values 1.03 | locus YCL016C, strain dcc1, hits give low values 1.01 | locus YCL029C, strain bik1, hits give low values 1.01 | locus YCL069W, strain vba3, hits give low values 1.02 | locus YCR088W, strain abp1, hits give low values 1.03 | locus YDL005C, strain med2, hits give low values 1.04 | locus YDL035C, strain GPR1, hits give low values 1.03 | locus YDL040C, strain nat1, hits give low values 1.02 | locus YDL074C, strain BRE1, hits give low values 1.06 | locus YDL101C, strain DUN1, hits give low values 1.02 | locus YDL185W, strain tfp1, hits give low values 0.993 | locus YDL192W, strain arf1, hits give low values 1 | locus YDR001C, strain nth1, hits give low values 1.03 | locus YDR069C, strain doa4, hits give low values 1.02 | locus YDR101C, strain arx1, hits give low values 0.974 | locus YDR137W, strain rgp1, hits give low values 1.03 | locus YDR159W, strain sac3, hits give low values 1.04 | locus YDR162C, strain NBP2, hits give low values 0.995 | locus YDR195W, strain ref2 1.05 | locus YDR297W, strain sur2, hits give low values 1.02 | locus YDR318W, strain mcm21, hits give low values 1 | locus YDR334W, strain swr1, hits give low values 1.03 | locus YDR335W, strain msn5, hits give low values 1.02 | locus YDR388W, hits give low values 1.02 | locus YDR392W, strain spt3, hits give low values 0.992 | locus YDR502C, strain sam2, hits give low values 0.989 | locus YEL003W, strain gim4, hits give low values 1.03 | locus YEL037C, strain rad23, hits give low values 1.02 | locus YEL061C, strain CIN8 (second series), hits give low values 1.04 | locus YEL061C, strain CIN8, hits give low values 1.01 | locus YER015W, strain faa2, hits give low values 1.03 | locus YER016W, strain bim1, hits give low values 1.02 | locus YER110C, hits give low values 1.01 | locus YER111C, strain swi4, hits give low values 1.02 | locus YER155C, strain BEM2 (second series), hits give low values 1.05 | locus YER155C, strain BEM2, hits give low values 0.998 | locus YER167W, strain BCK2, hits give low values 1.04 | locus YFR010W, strain ubp6, hits give low values 1.04 | locus YGL078C, strain dbp3, hits give low values 0.987 | locus YGL086W, strain mad1, hits give low values 0.994 | locus YGL167C, strain pmr1, hits give low values 1.02 | locus YGL173C, strain kem1, hits give low values 1.03 | locus YGL227W, strain vid30, hits give low values 1.03 | locus YGL240W, strain doc1, hits give low values 1 | locus YGL248W, strain PDE1, hits give low values 1.01 | locus YGL253W, strain hxk2, hits give low values 1.03 | locus YGR078C, strain PAC10, hits give low values 1.04 | locus YGR135W, strain pre9, hits give low values 0.996 | locus YGR252W, strain gcn5, hits give low values 1.03 | locus YHR013C, strain ard1, hits give low values 1.03 | locus YHR027C, strain rpn1, hits give low values 1.04 | locus YHR030C, strain SLT2, hits give low values 1.01 and 0.996 | locus YHR079C, strain IRE1 (second series), hits give low values 0.998 | locus YHR079C, strain IRE1, hits give low values 1.03 | locus YHR094C, strain hxt1, hits give low values 0.991 | locus YHR129C, strain ARP1, hits give low values 1.03 | locus YHR142W, strain chs7, hits give low values 1.05 | locus YHR200W, strain rpn10, hits give low values 0.986 | locus YIL066C, strain RNR3, hits give low values 1.03 | locus YIL073C, strain SPO22, hits give low values 1.03 | locus YIL125W, strain kgd1, hits give low values 1 | locus YIR030C, strain dcg1, hits give low values 1 | locus YJL092W, strain hpr5, hits give low values 1.03 | locus YJL095W, strain BCK1 (second series), hits give low values 1.02 | locus YJL095W, strain BCK1, hits give low values 1.03 and 0.996 | locus YJL115W, strain asf1, hits give low values 1.03 | locus YJL129C, strain trk1, hits give low values 1.05 | locus YJL134W, strain LCB3, hits give low values 1.01 | locus YJL154C, strain vps35, hits give low values 1.03 | locus YJL164C, strain tpk1, hits give low values 1.01 | locus YJL166W, strain qcr8, hits give low values 1.02 | locus YJL168C, strain set2, hits give low values 1 | locus YJL187C, strain SWE1 (second series), hits give low values 1.03 | locus YJL187C, strain SWE1, hits give low values 1.04 | locus YJR043C, strain POL32, hits give low values 1.03 | locus YJR066W, strain TOR1, hits give low values 0.936 | locus YKL009W, strain mrt4, hits give low values 1.01 | locus YKL068W, hits give low values 1.01 | locus YKL085W, strain MDH1 (second series), hits give low values 1 | locus YKL085W, strain MDH1, hits give low values 1 | locus YKL160W, strain elf1, hits give low values 0.997 | locus YKR001C, strain vps1, hits give low values 0.988 | locus YKR026C, strain gcn3, hits give low values 1.03 | locus YKR091W, strain srl3, hits give low values 1.03 | locus YLL001W, strain dnm1, hits give low values 1.01 | locus YLL026W, hits give low values 1.02 | locus YLL041C, strain sdh2, hits give low values 1.02 | locus YLR027C, strain aat2, hits give low values 1 | locus YLR039C, strain RIC1, hits give low values 1.04 | locus YLR058C, strain SHM2, hits give low values 1.01 | locus YLR102C, strain apc9, hits give low values 0.988 | locus YLR113W, strain HOG1, hits give low values 0.995 | locus YLR221C, strain rsa3, hits give low values 1.02 | locus YLR258W, strain gsy2, hits give low values 1 | locus YLR262C, strain YPT6 (second series), hits give low values 1.01 | locus YLR262C, strain YPT6, hits give low values 1.07 | locus YLR268W, strain sec22, hits give low values 0.998 | locus YLR320W, strain mms22, hits give low values 1.03 | locus YLR330W, strain CHS5, hits give low values 1.02 | locus YLR342W, strain FKS1 (second series), hits give low values 1.12 | locus YLR342W, strain FKS1, hits give low values 1.02 | locus YLR357W, strain rsc2, hits give low values 1.06 | locus YLR370C, strain arc18, hits give low values 1.06 | locus YLR371W, strain rom2, hits give low values 1.01 | locus YLR384C, strain iki3, hits give low values 1.03 | locus YLR418C, strain cdc73, hits give low values 1.02 | locus YML016C, strain PPZ1, hits give low values 1 | locus YML032C, strain rad52, hits give low values 1 | locus YML120C, strain ndi1, hits give low values 1.02 | locus YML124C, strain tub3, hits give low values 0.987 | locus YMR058W, strain fet3, hits give low values 1.05 | locus YMR078C, strain ctf18, hits give low values 0.998 | locus YMR125W, strain sto1, hits give low values 1.03 | locus YMR129W, hits give low values 1.03 | locus YMR205C, strain PFK2, hits give low values 1.02 | locus YMR223W, strain ubp8, hits give low values 1 | locus YMR231W, strain pep5, hits give low values 1.02 | locus YMR263W, strain SAP30, hits give low values 1.03 | locus YMR307W, strain GAS1, hits give low values 1 | locus YNL067W, strain RPL9B, hits give low values 1.04 | locus YNL071W, strain lat1, hits give low values 1.03 | locus YNL183C, strain NPR1, hits give low values 0.965 | locus YNL209W, strain ssb2, hits give low values 1.01 | locus YNL233W, strain BNI4, hits give low values 1.03 | locus YNL248C, strain rpa49, hits give low values 0.965 | locus YNL250W, strain rad50, hits give low values 0.99 | locus YNL271C, strain bni1, hits give low values 1 | locus YNL298W, strain CLA4, hits give low values 0.979 | locus YNL307C, strain MCK1, hits give low values 1.02 | locus YNL322C, strain KRE1 (second series), hits give low values 1.02 | locus YNL322C, strain KRE1, hits give low values 1.02 | locus YNR049C, strain mso1, hits give low values 1.02 | locus YNR052C, strain pop2, hits give low values 1.01 | locus YOL012C, strain htz1 1.7 | locus YOL147C, strain pex11, hits give low values 1 | locus YOR001W, strain rrp6, hits give low values 1.04 | locus YOR061W, strain CKA2, hits give low values 1 | locus YOR069W, strain VPS5, hits give low values 1.01 | locus YOR070C, strain gyp1, hits give low values 1.02 | locus YOR080W, strain dia2, hits give low values 1.02 | locus YOR083W, strain WHI5, hits give low values 0.998 | locus YOR106W, strain vam3, hits give low values 1.02 | locus YOR136W, strain idh2, hits give low values 0.987 | locus YOR144C, strain elg1, hits give low values 0.988 | locus YOR184W, strain ser1, hits give low values 0.983 | locus YOR231W, strain MKK1, hits give low values 1.04 | locus YOR265W, strain rbl2, hits give low values 1.01 | locus YOR270C, strain vph1, hits give low values 1.03 | locus YOR290C, strain snf2, hits give low values 0.993 | locus YOR316C, strain cot1, hits give low values 0.989 | locus YPL051W, strain arl3, hits give low values 1.02 | locus YPL055C, strain LGE1, hits give low values 1.07 | locus YPL078C, strain atp4, hits give low values 0.999 | locus YPL106C, strain sse1, hits give low values 1.05 | locus YPL240C, strain hsp82, hits give low values 1.03 | locus YPL256C, strain CLN2, hits give low values 1.04 | locus YPR119W, strain clb2, hits give low values 1 | locus YPR141C, strain kar3, hits give low values 0.982 | locus YPR163C, strain tif3, hits give low values 0.978 | locus YPR167C, strain met16, hits give low values 1.01 | strain wtn01, hits give low values 0.984
